# Laboratory results from PubChem BioAssay.
# Activity calls are given as the source filed them.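 The calls were made as follows: active = inhibition above 20% together with a positive visual image hit; inconclusive = visual image hit but inhibition not above 20%; inactive = no visual image hit.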
# Experiment: inhibitors of TNFa-induced NFkB p65 translocation, primary screen, imaging, HUVEC, MLSMR starter and 10KST1 sets (AID 438);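 also: compound added about 3h40 before a 20 min TNFalpha stimulation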;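 as to inhibition: signal is the nuclear over cytoplasmic p65 intensity ratio per well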
# Details: HUVEC TNFa-induced p65 nuclear translocation; cell count: measured here: nuclei count (cytotoxicity indicator), at 2.08 µM; inhibition: at 2 µM, stronger effect = higher value, 0% TNFa-plus-vehicle, 100% no-TNFa wells
SMILES,inhibition,cell count
CC1=C(C(N)=O)C(c2ccc(Cl)cc2Cl)n2ncnc2N1 (stereo not given),-2.5% (inactive),631
Cc1cc2c(s1)c1cnn(CC(=O)NCCc3ccccc3)c(=O)c1n2C,17.5% (inactive),279
CCc1c(C)nc(N2CCN(Cc3ccccc3)CC2)[nH]c1=O,-17.8% (inactive),623
O=C1C2CCCN2C(c2ccc(Cl)cc2)N1c1nccs1 (stereo not given),-7.5% (inactive),378
CCCCN(CC)S(=O)(=O)N1CCC(C(=O)NCc2ccc(F)cc2)CC1,-6.9% (inactive),705
O=c1c2nnn(Cc3ccccc3)c2ncn1-c1ccccc1,-8.6% (inactive),522
CNC(=O)CN(c1cc(C)ccc1OC)S(=O)(=O)c1ccc(C)cc1,5% (inactive),317
CCCCC(CC)C(=O)Nc1ccc(Cl)cn1 (stereo not given),8.5% (inactive),461
CCOC(=O)N1CCN(S(=O)(=O)c2ccc(Br)s2)CC1,-8.6% (inactive),350
CC(=O)Nc1ccc(S(=O)(=O)n2cnc(C)c2)cc1,-10.2% (inactive),697
Cc1ccc(S(=O)(=O)NCCCNC(=O)N2CCOCC2)cc1,-4.3% (inactive),769
CC(=O)N(c1ccc(N(C(C)=O)S(=O)(=O)c2cccs2)cc1)S(=O)(=O)c1cccs1,1.3% (inactive),458
CCCCNC(=O)c1c(C)cc(=O)oc1C,-21.8% (inactive),541
COC(=O)c1ccc(CSc2nc3ccccc3c(=O)n2Cc2ccco2)o1,2.6% (inactive),414
N#CCCCN1C(=O)C(O)(CC(=O)c2ccc3c(c2)OCCO3)c2ccccc21 (stereo not given),-8.8% (inactive),698
CN(C)CC(=O)N1c2ccccc2CCc2ccc(NC(=O)c3ccc(N)cc3)cc21,-15.6% (inactive),555
CC1=C(C#N)C(=O)NC(C)(C)C1,4.1% (inactive),410
O=C(NCCO)c1scc2c1OCCO2,-12.8% (inactive),572
O=C(Cn1ccc2ccccc2c1=O)NCCC(=O)NC1CCN(Cc2ccccc2)CC1,-8.5% (inactive),661
CCOc1cc2[nH]c(=O)n(CCCCC(=O)N3CCCCCC3)c(=O)c2cc1OCC,2.2% (inactive),218

SMILES,inhibition,cell count
COc1nc(OC)nc(N2CCC(C(=O)NC3CCCCCC3)CC2)n1,7.8% (inactive),462
Cc1ccccc1CN1CCNC1=O,40.3% (active),624
CCC1(CC)C(=O)C(C)(C)C(=O)OC1c1cccs1 (stereo not given),-8.8% (inactive),750
O=C(NCc1ccccc1)N1CCn2c(nc3ccccc32)C1,2.5% (inactive),555
CC1CCN(C(=O)CSc2nnc(-c3cccnc3)n2C2CCCCC2)CC1,-5.1% (inactive),463
CCCCNC(=O)Nc1ccnn1C1CCCCC1,-7.5% (inactive),909
COc1ccc(OC)c(C2=NOC(C(=O)NCCN3CCOCC3)C2)c1 (stereo not given),-22.4% (inactive),715
CCCc1n[nH]c2c1/C(=N/O)CC(c1ccccc1)C2 (stereo not given),-13.6% (inactive),522
CCOC(=O)C1CCN(C(=O)c2ccc(OC)cc2OC)CC1,-5.3% (inactive),676
CN(CCCC(=O)Nc1ccncc1)S(=O)(=O)c1ccc(Cl)cc1,-5.7% (inactive),573
CCSc1ncc(C#N)c(=O)[nH]1,3.5% (inactive),381
CCOc1ccccc1N1C(=O)CC(Sc2ncccc2C(=O)O)C1=O (stereo not given),-0.7% (inactive),890
COc1ccc(Cn2c(C)nc3c(c2=O)c2nc4ccccc4nc2n3Cc2ccco2)cc1,-0.6% (inactive),375
CCn1c2ccccc2c2cc(NC(=O)Cc3ccc(S(=O)(=O)N4CCOCC4)s3)ccc21,-0.2% (inactive),343
C/C(Cl)=C\Cn1c(NCCc2ccccc2)nc2c1c(=O)n(C)c(=O)n2C,-7.8% (inactive),636
Cc1ccc2cc(CN(CC(C)C)C(=O)C3CCCO3)c(=O)[nH]c2c1 (stereo not given),6.3% (inactive),510
COC(=O)C1(C(=O)OC)Sc2ccccc2C1=O,-11.6% (inactive),427
CCn1c(CC(=O)Nc2cccc(OC)c2)nnc1SCC(=O)Nc1nccs1,4.3% (inactive),835
O=C(O)CCc1ccc(-c2cccs2)n1NC(=O)c1ccco1,3.6% (inactive),719
c1nc(NCC2CCCO2)c2[nH]cnc2n1 (stereo not given),-12.5% (inactive),349
